Compound activity (PubChem BioAssay)
HP1b binding inh = blocks HP1-beta chromodomain binding to methylated histone tails. P83916. AlphaScreen HP1-beta / biotin-H3K9me3 peptide binding. Potency, µM (highest dose often 114 µM), actives largely listed as inhibitors. 390,000 compounds, 0.56% hits. AID 540317; also: nearly all actives have a fitted effect of over 70% in size
Target sequence (P83916 whole entry, looked up): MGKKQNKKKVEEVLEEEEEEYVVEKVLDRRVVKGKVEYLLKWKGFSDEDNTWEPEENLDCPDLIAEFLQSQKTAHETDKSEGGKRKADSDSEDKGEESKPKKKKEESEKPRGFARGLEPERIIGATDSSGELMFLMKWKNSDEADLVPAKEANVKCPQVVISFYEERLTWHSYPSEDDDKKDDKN
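Compound inhibition of the preformed complex between 50 nM HP1-beta and 50 nM biotinylated H3K9me3 peptide was read by AlphaScreen. Buffer was PBS pH 7.4 with 0.01% Tween-20. Incubations ran 30 min at room temperature, with 10 ug/mL donor/acceptor beads.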
Sfp inh = Sfp phosphopantetheinyl transferase inhibition; Q9F4F7; Biochemical Sfp PPTase activity, qHTS; Potency, µM, actives largely listed as inhibitors; 310,000 compounds, 3.5% hits;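 also: the enzyme is Sfp with the accession as filed and its product quenches rhodamine fluorescence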
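Sfp 15 nM + cpd, 15 min RT; start w/ rhodamine-CoA 5 uM, BHQ-2-YbbR 12.5 uM (final); 50 mM Hepes pH 7.6, 10 mM MgCl2, 0.01% NP-40, 0.01% BSA; read 525/598 nm at 0 and 30 min.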
G9a inh = G9a (human) methyltransferase inhibition | G9a H3K9 monomethylation, AlphaScreen, 2 h | 350,000 compounds, 8.8% hits | AID 504332 | Potency, µM (top dose mostly 102 µM), usual class: inhibitors | Q96KQ7; also: nearly all actives have a fitted effect of over 75% in size
Target sequence (Q96KQ7 913-1193 limits assumed): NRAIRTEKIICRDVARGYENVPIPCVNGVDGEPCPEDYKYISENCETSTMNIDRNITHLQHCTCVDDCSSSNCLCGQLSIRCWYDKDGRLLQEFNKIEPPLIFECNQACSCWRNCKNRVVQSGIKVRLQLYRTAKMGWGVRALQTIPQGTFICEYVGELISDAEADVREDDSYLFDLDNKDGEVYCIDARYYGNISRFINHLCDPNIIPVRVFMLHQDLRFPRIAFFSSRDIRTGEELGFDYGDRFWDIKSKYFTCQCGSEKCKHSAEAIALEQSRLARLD
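Using a bead-based AlphaScreen, monomethylated H3K9 product from 2 h room-temperature reactions (G9a 20 nM, peptide 500 nM, SAM 20 uM) was detected with 0.5 ug/mL rabbit anti-H3K9me1 antibody.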
JMJD2A Tudor = blocks the human JMJD2A Tudor domain; O75164; AlphaScreen JMJD2A-Tudor / H3K4me3 peptide binding; Potency, µM (highest dose often 114 µM), hits mostly inhibitors; 390,000 compounds, 4.4% hits; AID 504339; also: nearly all actives have a fitted effect of over 50% in size
BAZ2B inh = inhibitors of human BAZ2B bromodomain | Q9UIF8 | AlphaScreen BAZ2B-H3K14Ac peptide displacement | Potency, µM (top dose mostly 114 µM), actives largely listed as inhibitors | 360,000 compounds, 4.4% hits | AID 504333; also: nearly all actives have a fitted effect of over 60% in size
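AlphaScreen luminescence quantifies BAZ2B engagement of H3K14Ac peptide; the protein and biotinylated peptide are both at 50 nM final, buffer PBS pH 7.4 with 0.01% Tween-20, all steps at room temperature.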
Of the large screens only hits and unclear results are named; the others gave an inactive call. Shown are actives, neighbours in structure and some others; about 12% of the full set was active somewhere. Calls follow the shape of the dose curve; as a rule, active = well fitted curve in the direction sought with a large enough effect; inconclusive = small, poorly fitted or top-dose-only effect, or another doubt; inactive = no such curve, though single readings can be large; an effect the other way counts as inactive or inconclusive.

Cc1ccc(/C=N/Nc2nnc(Cc3ccccc3)c(=O)[nH]2)o1	BAZ2B inh inconclusive
CCN(CC)CCCN1C(=O)C(=O)/C(=C(/O)c2ccc(C)cc2)C1c1ccccn1 (stereo unspecified)	Sfp inh inconclusive, G9a inh 14µM, JMJD2A Tudor 89µM, BAZ2B inh inconclusive
Cc1ccc(OCCCCn2cnc3ccccc32)c(C)c1	HP1b binding inh inconclusive, Sfp inh 50µM, G9a inh 7.9µM, JMJD2A Tudor 1.6µM, BAZ2B inh 25µM
COc1cc(-c2csc(C)n2)ccc1O	none
CC(=O)c1ccc(S(=O)(=O)N2CCn3cccc3C2c2ccc(F)c(F)c2)cc1 (stereo unspecified)	G9a inh inconclusive (no result: Sfp inh)
COc1ccccc1N1CCN(C(=O)c2c(C)cc(=O)oc2C)CC1	none
CC(C)CCNC(=O)c1ccc2c(c1)NC(=O)C(C(C)C)N2 (stereo unspecified)	none (no result: Sfp inh)
CCCCCC(/C=N/Nc1ccc(S(=O)(=O)N2CCOCC2)cc1[N+](=O)[O-])=C\c1ccccc1	HP1b binding inh inconclusive, G9a inh 11.2µM, JMJD2A Tudor inconclusive, BAZ2B inh inconclusive
CCSc1ncc(Cl)c(C(=O)Nc2c(C(=O)Nc3ccccc3)oc3ccccc23)n1	none (no result: Sfp inh)
O=C1Nc2cc(C(=O)NCC3CCCO3)ccc2S/C1=C/c1ccccc1F (stereo unspecified)	none
O=C(CCn1c(=S)[nH]c2cc3c(cc2c1=O)OCO3)NCc1ccccc1Cl	none
COC(=O)/C=c1/s/c(=C(\C#N)C(=O)NCc2ccco2)n(-c2ccc(C)cc2)c1=O	Sfp inh 56µM, G9a inh inconclusive
O=C(CCn1cnc2onc(-c3ccc(F)cc3)c2c1=O)N1CCN(c2ccccc2)CC1	G9a inh inconclusive, JMJD2A Tudor inconclusive (no result: Sfp inh)
Cc1ccc(OCC(=O)N(Cc2cccs2)C2CCS(=O)(=O)C2)cc1 (stereo unspecified)	none
C=CCC1(c2ccccc2)Oc2ccc(C)cc2-c2nc3cc(Cl)c(Cl)cc3nc21 (stereo unspecified)	none (no result: HP1b binding inh, G9a inh, JMJD2A Tudor, BAZ2B inh)
COC(=O)CCC(=O)OC1(C)C(=O)C2=COC(c3ccc(OC)cc3)=CC2=C(Br)C1=O (stereo unspecified)	HP1b binding inh inconclusive, G9a inh inconclusive, JMJD2A Tudor 31.6µM, BAZ2B inh 44.7µM
Cc1ccc(C)c(OC(=O)C2CSC3(C)CCC(=O)N23)c1C (stereo unspecified)	none (no result: Sfp inh)
CCn1c(SCC(=O)N(C)c2c(N)n(Cc3ccccc3)c(=O)[nH]c2=O)nc2ccccc21	Sfp inh 28.2µM (no result: G9a inh)
Cc1ccc(N)cc1O	none (no result: Sfp inh)
Cc1noc(NS(=O)(=O)c2ccc(NC(=O)c3ccccc3NS(=O)(=O)c3ccc(F)c(F)c3)cc2)c1C	none (no result: Sfp inh, G9a inh, BAZ2B inh)
O=C(Nc1cccc(-c2csc(Nc3ccccc3)n2)c1)c1cc([N+](=O)[O-])cc(C(F)(F)F)c1	G9a inh 50µM
CCOc1cc(CNc2ccc(N3CCCCC3)cc2)cc(Br)c1OCC(=O)NC(C)(C)C	HP1b binding inh inconclusive, G9a inh 10µM, JMJD2A Tudor 10µM, BAZ2B inh 11.2µM
O=c1ccn(Cc2ccccc2)c(SCc2ccccc2)n1	none (no result: Sfp inh, G9a inh, BAZ2B inh)
COc1ccc(-c2cc3nc(-c4ccc(C)cc4)cc(C(F)(F)F)n3n2)cc1	none (no result: Sfp inh)
CCCCn1c(=S)[nH]c2ccc(N3CCOCC3)cc2c1=O	Sfp inh inconclusive, G9a inh 20µM (no result: HP1b binding inh, JMJD2A Tudor)
CCCC/C=C/[C@H](c1ccccc1)[C@H](CO)Cc1ccc2ccccc2c1	none (no result: G9a inh, BAZ2B inh)
N#C/C(=C\c1ccc(O)c(O)c1)C(=O)NCCc1ccccc1	HP1b binding inh inconclusive, G9a inh 9.5µM, JMJD2A Tudor inconclusive, BAZ2B inh 11µM (no result: Sfp inh)
O=C1C2C(c3ccccc3)CC=CC2C(c2cccc(Br)c2)N1Cc1ccccc1 (stereo unspecified)	none (no result: G9a inh, BAZ2B inh)
COCCCNC(=O)c1cc(S(=O)(=O)N2CCOCC2)ccc1SCc1cccc(OC)c1OC	Sfp inh 50µM, G9a inh 32µM
COc1cc(C(=O)NC(=S)Nc2ccccc2N2CCOCC2)cc(OC)c1OC	Sfp inh 35µM, G9a inh 14µM, JMJD2A Tudor inconclusive, BAZ2B inh 40µM
COc1ccc(N2Cc3ccccc3C2=NC(=O)c2cccc([N+](=O)[O-])c2)cc1	G9a inh 20µM, BAZ2B inh inconclusive
N=c1c2c(-c3ccccc3)c(-c3ccccc3)n(Cc3ccco3)c2ncn1Cc1ccccc1	Sfp inh 22µM, BAZ2B inh 45µM
CC(C)c1ccc(S(=O)(=O)c2cnc(SCC(=O)Nc3ccc(F)cc3F)nc2N)cc1	none (no result: Sfp inh)
COc1ccc(N=C2C(=O)Nc3ccccc32)cc1	G9a inh inconclusive
Cc1cccc(C)c1NC(=O)CCCN1C(=O)C(c2ccccc2)Oc2cccnc21 (stereo unspecified)	none
CNC(=O)c1nnsc1S(=O)c1ccc(Cl)cc1 (stereo unspecified)	Sfp inh 13µM, G9a inh 35µM
COc1cc(OC)cc(C(=O)N2CCN(Cc3ccccc3C(F)(F)F)CC2)c1	HP1b binding inh inconclusive, Sfp inh inconclusive, G9a inh 7.9µM, JMJD2A Tudor 1.6µM, BAZ2B inh 35µM
Cc1ccc(S(=O)(=O)Nc2ccc(N(C)C)cc2)cc1	HP1b binding inh inconclusive, JMJD2A Tudor 56µM, BAZ2B inh 35µM
Clc1ccc(Cl)c(-c2nn3c(Cn4cnc5ccccc54)nnc3s2)c1	none (no result: Sfp inh, G9a inh, BAZ2B inh)
O=C(O)c1ccccc1C(=O)c1cccc2c(Br)cccc12	none (no result: Sfp inh, G9a inh, BAZ2B inh)
Cc1cc(C(=O)CSc2nnnn2-c2ccccc2)c(C)n1-c1ccc2c(c1)OCO2	G9a inh inconclusive
OC(C#CCN1CCCCCC1)(c1ccccc1)c1cccnc1 (stereo unspecified)	G9a inh 18µM
Cc1ccc(C(=O)c2oc3ccc(Cl)cc3c2NC(=O)CN2CCN(C)CC2)cc1	G9a inh 79.4µM, JMJD2A Tudor inconclusive, BAZ2B inh 25.1µM
NC(=S)N/N=C/c1c[nH]c2ccccc12	Sfp inh 79µM, JMJD2A Tudor inconclusive, BAZ2B inh inconclusive (no result: G9a inh)
CCCCNC(=O)CN1CCN(c2ncc(NC(=O)c3ccc(Cl)cc3)cc2C(=O)O)CC1	G9a inh inconclusive, JMJD2A Tudor 79.4µM, BAZ2B inh 50.1µM (no result: Sfp inh)
CCCCn1c(=N)c(S(=O)(=O)c2ccc(Cl)cc2)cc2c(=O)n3cccc(C)c3nc21	none (no result: Sfp inh)
Cc1cc2oc(=O)cc(-c3ccccc3)c2c(C)c1-c1ccc(N(C)C)cc1	G9a inh 28.2µM, JMJD2A Tudor inconclusive (no result: BAZ2B inh)
O=S(=O)(c1ccccc1)c1nc(-c2ccc(F)cc2)oc1NCc1ccccc1	none (no result: Sfp inh)
COc1ccc(-c2cn3nc(N4CCCC(C(=O)Nc5cccc(OC)c5)C4)sc3n2)cc1 (stereo unspecified)	G9a inh inconclusive (no result: Sfp inh)
CCc1ccc(/C=C2\C(=N)N3N=C(CC(=O)N4CCCCC4)SC3=NC2=O)cc1	BAZ2B inh inconclusive
O=S(=O)(O)c1ccc2c(N=Nc3ccc(S(=O)(=O)O)c4ccccc34)c(O)c(S(=O)(=O)O)cc2c1	G9a inh 28µM (no result: HP1b binding inh, JMJD2A Tudor, BAZ2B inh)
S=c1[nH]nc(-c2ccco2)n1/N=C/c1ccc(Cl)cc1Cl	G9a inh inconclusive, JMJD2A Tudor 40µM, BAZ2B inh inconclusive
